{
  "source": "PubChem BioAssay (NCI)",
  "note": "The panel holds about 83,000 compounds, 20% with a hit somewhere; the sample as a whole holds those more often.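 Values shown are percent growth following 48 h exposure of cells in 96-well plates to a single concentration of compound; below 10 was considered active.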 Values without a mark were called inactive. Active and inactive are the calls of the source.",
  "data": [
    {"system": "HL-60(TB) leukemia", "assay": "NCI-60 one-dose screen, 48 h (100 = growth as untreated, 0 = no growth, -100 = all killed)", "conditions": "10 µM unless noted", "values": [
      {"smiles": "COc1ccc(-c2cc(C(=O)N3N=C(c4ccc(N)cc4)CC3c3ccccc3)c3ccccc3n2)cc1", "note": "(stereo not given)", "growth": "-28% (active)"},
      {"smiles": "CN1CCN(Cc2ccc(NC(=O)c3cncc(C#Cc4c(N)ncc5cc(F)ccc45)c3)cc2C(F)(F)F)CC1", "growth": "-46.2% (active)"},
      {"smiles": "O=S(=O)(O)c1ccc(N=Nc2ccc(N=Nc3cccc4ccccc34)c(S(=O)(=O)O)c2)cc1", "growth": "105%"},
      {"smiles": "O=C(Cn1cc(CO)nn1)Nc1nc2ccccc2s1", "growth": "97.1%"},
      {"smiles": "Cc1ccc2c(-c3cc(-c4ccccc4)nc(N)c3C#N)cc(=O)oc2c1", "growth": "117%"},
      {"smiles": "CCC1(/C=N/NC(N)=S)NC(=O)NC1=O", "note": "(stereo not given)", "growth": "111%"},
      {"smiles": "Cn1c(=O)c2[nH]c(NN)nc2n(C)c1=O", "growth": "91.6%"},
      {"smiles": "CCCCNC(=O)C(=O)NCCCC", "growth": "113%"},
      {"smiles": "C[n+]1ccc(C#N)c2ccccc21", "growth": "70.3%"},
      {"smiles": "COc1cc(N2CCC(N(C)C)CC2)ccc1Nc1ncc(Cl)c(Nc2ccccc2P(C)(C)=O)n1", "growth": "10%"},
      {"smiles": "COc1cc(-c2nc3sc(C)cn3c2/C=C2\\C(=O)Nc3ccccc32)c(Br)c(OC)c1OC", "growth": "-7.35% (active)"},
      {"smiles": "COc1cc(NC2CCCCC2O)c2nc(-c3ccc(Cl)cc3)ccc2c1", "note": "(stereo not given)", "growth": "81.9%"},
      {"smiles": "CC/C=C\\C[C@H](F)C/C=C1/C(=O)C=C[C@@H]1C/C=C\\CCCC(=O)OC", "growth": "-33.1% (active)"},
      {"smiles": "O=C(O)c1cccc(-n2ncc(Cl)c(Cl)c2=O)c1", "growth": "107%"},
      {"smiles": "CSc1nc(=O)n(Cc2ccc(Cl)cc2)c(=O)[nH]1", "growth": "105%"},
      {"smiles": "S=c1[nH]nc2sc3ccccc3n12", "growth": "107%"},
      {"smiles": "Cn1c(I)c(C#CCO[Si](C)(C)C(C)(C)C)c(=O)[nH]c1=O", "growth": "-41.2% (active)"},
      {"smiles": "O=C(Nc1cccc2ccccc12)c1cc2c(cc1Br)OCO2", "growth": "75.9%"},
      {"smiles": "Nc1ncc(C#Cc2cncc(NC(=O)c3cccc(C(F)(F)F)c3)c2)c2cccnc12", "growth": "33.2%"},
      {"smiles": "CCOC(=O)c1cc(C(=O)c2ccc(F)cc2F)n2ccccc12", "growth": "96.4%"},
      {"smiles": "Cc1ccc(/C=C/C(=O)c2ccc(-n3cc(CN4CCN(c5cc6c(cc5F)c(=O)c(C(=O)O)cn6C5CC5)CC4)nn3)cc2)cc1", "growth": "98.8%"},
      {"smiles": "CC(=O)c1nc2ccccc2n1CC(=O)c1cccc(Cl)c1", "growth": "-28.9% (active)"},
      {"smiles": "CCCCC/C=C/C/C=C/CCCCCCCC1=NC(C)(C)CN1C(C)C", "growth": "13.7%"},
      {"smiles": "O=Cc1ccc(O)c2ncccc12", "growth": "-69.3% (active)"},
      {"smiles": "Nc1nc2ccc(-c3nc4ccc5[nH]ncc5c4c4c3CCC4)cc2s1", "growth": "30.2%"},
      {"smiles": "CN(C1c2ccccc2Oc2ccccc21)S(=O)(=O)c1cc(Cl)ccc1Cl", "growth": "15.7%"},
      {"smiles": "CCCCCCCCCCCCCCCCOC(=O)c1c(C)[nH]c(/C=C2\\N=C(c3ccc[nH]3)C=C2OC)c1C", "growth": "62.2%"},
      {"smiles": "O=C(Cc1ccc(/C=C/C(=O)c2ncc[nH]2)cc1)Nc1ccc(S(F)(F)(F)(F)F)cc1", "growth": "42.1%"},
      {"smiles": "COc1ccc(CNc2ccc3nc(NC(=O)CN4CCCCCC4)sc3c2)cc1", "growth": "47.4%"},
      {"smiles": "C1CN(CC2CCC(CN3CCOCC3)O2)CCO1", "note": "(stereo not given)", "growth": "87%"},
      {"smiles": "Cc1ccc(C(=O)Nc2cccc(F)c2)cc1NC(=O)C1(c2ncnc3[nH]ccc23)CC1", "growth": "64.7%"},
      {"smiles": "CN1CCN(c2nc(-c3ccncc3)nc3sc4c(c23)CCCCCC4)CC1", "growth": "88.3%"},
      {"smiles": "c1ccc(Cn2cc3c(c2-c2ccccc2)CCc2cnoc2-3)cc1", "growth": "35.6%"},
      {"smiles": "Cc1ccc(OCCCCCCNCCO)c(C)c1", "growth": "-3.98% (active)"},
      {"smiles": "Nc1nc(N)c(N=Nc2ccc(C(=O)O)cc2)c(N)n1", "growth": "90%"},
      {"smiles": "COc1ccc(CNCCN2C(=O)c3ccc4c5c(ccc(c35)C2=O)C(=O)N(CCNCc2ccc(OC)c(OC)c2OC)C4=O)c(OC)c1OC", "growth": "-43.2% (active)"},
      {"smiles": "Cc1cccc(C)c1-c1cc(Cc2ccc(Cl)cc2)c(=O)[nH]n1", "growth": "90.8%"},
      {"smiles": "O=c1oc2ccc(I)cc2c(=O)n1-c1ccc(I)cc1F", "growth": "-49.1% (active)"},
      {"smiles": "CC1(C)COC(=S)N1", "growth": "80.3%"},
      {"smiles": "NS(=O)(=O)c1ccc(N2CC(c3nc4ccccc4[nH]3)CC2=O)cc1", "note": "(stereo not given)", "growth": "99.4%"}
    ]}
  ]
}
